Results from PubChem BioAssay AID504582 (Broad Institute, 2011).
The whole screen tested about 340,000 compounds, of which about 2,300 (0.68%) were called active. No stated cut-off is given here; in the data, active means growth rescue above about 28% (passing the limit was not always enough); inconclusive means no clear call, values can overlap the other calls. Shown is part of a subset that was picked to be rich in actives.

Test: rescue of yeast from PfHsp40 toxicity, primary screen, S. cerevisiae, ATP luminescence (AID 504582);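 further: yeast W303a lacking pdr1 and pdr3 grown in galactose medium; growth measured after three days at 30 °C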
Settings: S. cerevisiae expressing PfHsp40, growth rescue, at 12.5 µM, stronger effect = higher value

SMILES | growth rescue
CC(C)(C)c1ccc(OC2=CS(=O)(=O)c3ccccc32)cc1 | 6.99% (inactive)
Cc1ccc(C(=O)N2CC(=O)Nc3ccc(F)cc3C2c2ccc(F)cc2)cc1 (stereo not given) | 1.27% (inactive)
Cn1ccc(=Nc2ccc(NC(=O)c3ccc(N=c4ccn(C)c5ccc([N+](=O)[O-])cc45)cc3)cc2)cc1 | 236% (active)
CCOC(=O)N1CCN(CC(=O)n2c(C)c(C)c3ccccc32)CC1 | 1.25% (inactive)
C/C(=N\NC(=O)c1ccc(NS(=O)(=O)c2cccs2)cc1)c1ccc2ccccc2c1 | -0.368% (inactive)
COc1ccccc1/C=C1\SC(=O)N(CCC(=O)N(C)C2CCS(=O)(=O)C2)C1=O (stereo not given) | -0.442% (inactive)
COC(=O)c1c(C)c(C)nc(N)c1C#N | 0.0365% (inactive)
CC(=O)C(C)n1cnc2scc(-c3ccc(C)cc3)c2c1=O (stereo not given) | 0.285% (inactive)
CN(C)C=NC(=O)c1cccn1-c1ncc(C(F)(F)F)cc1Cl | -0.737% (inactive)
O=c1c(/C=N/O)coc2ccc(Cl)cc12 | 412% (active)
COc1ccc(C(=O)CN2C(=O)NC(C)(c3ccc(C)cc3)C2=O)cc1OC (stereo not given) | 0.439% (inactive)
O=C(COc1ccccc1F)Nc1nc(-c2ccccn2)cs1 | 398% (active)
CCc1ccc(NC(=O)N[C@H](C(=O)O)C(C)CC)cc1 (stereo not given in full) | -0.138% (inactive)
CCCCCCCCn1c2c(c(=N)c3c1CCC3)CCCC2 | -1.32% (inactive)
O=C(CCc1ccccc1)NNC(=O)COc1ccc(Cl)cc1 | -0.417% (inactive)
O=C(CSc1nc(C2CC2)nc2ccccc12)Nc1ccc2c(c1)OCCO2 | 0.157% (inactive)
O=C1C2N=NN(CC(=O)N3N=C(c4cccc5ccccc45)CC3c3ccccc3)C2C(=O)N1c1ccccc1 (stereo not given) | -1.21% (inactive)
O=C1c2ccccc2C(=O)N1CCC#Cc1ccc2cc(C3(O)CCCCC3)oc(=O)c2c1 | 0.213% (inactive)
NS(=O)(=O)c1ccc(CCNC(=O)c2ccc(Cl)c(S(=O)(=O)N3CCCCCC3)c2)cc1 | 0.571% (inactive)
Cc1noc(C)c1COc1ccc(C(=O)NCCOc2ccccc2)cc1 | 0.221% (inactive)
COC(=O)c1cc2occc2n1Cc1nc(-c2ccccc2C)oc1C | 1.43% (inactive)
Cn1ncc(Br)c1C(=O)NC1CCCC1 | -0.467% (inactive)
CCCCCC(O)c1cccc(OCc2ccc3ccccc3n2)c1 (stereo not given) | 57.6% (active)
CCOC(=O)c1ccccc1NC(=O)COC(=O)CCC(=O)N1CCOCC1 | -0.942% (inactive)

SMILES | growth rescue
Cc1cc(NC(=O)CSc2nc(=O)cc(N)n2-c2ccc(F)cc2)no1 | -0.428% (inactive)
O=C(OCc1ccc(-c2ccccc2)cc1)c1cccc(O)c1 | 179% (active)
CC/C(=N\NC(=O)c1ccccc1O)c1c(O)n(Cc2ccccc2)c(=O)[nH]c1=O | 44.8% (active)
CCN(CC)C(=O)COc1coc(CN2CCN(Cc3ccccc3)CC2)cc1=O | -0.869% (inactive)
CC(=O)Nc1ccccc1NC(=O)c1cc(C)cc(C)c1 | 51.5% (active)
COc1ccc(NC(=O)COC(=O)c2ccncc2)c(OC)c1 | -0.471% (inactive)
CCCc1nnc(NC(=O)CCC(=O)NC2CC2)s1 | 0.339% (inactive)
Cc1c(NS(=O)(=O)c2cc(C(=O)NCCc3ccc(F)cc3)cc(Cl)c2Cl)c(=O)n(-c2ccccc2)n1C | -0.709% (inactive)
Cc1ccc(/C=N/NC(=O)C2=NNC(c3ccccc3)(c3ccccc3)C2)c(O)c1 | -0.682% (inactive)
O=C(CSc1ccc(-c2ccccn2)nn1)Nc1ccccc1 | 379% (active)
O=C(OCCN=C1NS(=O)(=O)c2ccccc21)c1cccc([N+](=O)[O-])c1 | 0.884% (inactive)
Cc1ccccc1-c1n[nH]c(=S)n1/N=C/c1ccc(-c2ccccc2Br)o1 | 0.454% (inactive)
CCOC(=O)c1cnc(-n2nc(C)cc2C)nc1NNc1cc(C)nc(-c2ccccc2)n1 | 0.854% (inactive)
COc1cccc(NC(=S)N(Cc2ccc(C)cc2)Cc2ccccn2)c1 | 1.55% (inactive)
Cc1ccsc1/C=N/n1c(=S)[nH]nc(C)c1=O | -0.774% (inactive)
Cc1ccc(-c2nn(C(C)(C)C)c3ncnc(N)c23)cc1 | 263% (active)
Cc1cccc(CCNS(=O)(=O)c2ccc(S(=O)(=O)NC3CCCC3)cc2)c1 | 0.473% (inactive)
CCC(C)N(C)C1CCN(C(=S)Nc2ccc(OC)cc2)CC1 (stereo not given) | 0.96% (inactive)
CCOc1ccc(S(=O)(=O)n2ccnc2)c2ccccc12 | -0.0665% (inactive)
COc1ccc(OCC(O)CNC(=O)Nc2ccc(Cl)cc2)cc1 (stereo not given) | -1.02% (inactive)
CCCS(=O)(=O)N1CCN=C1SCc1cccc(F)c1 | 0.879% (inactive)
CCOc1ccccc1NC(=O)C1CCCN(S(=O)(=O)c2ccccc2)C1 (stereo not given) | 0.502% (inactive)
O=S(=O)(c1cccc2nonc12)N1CCN(c2cccc(Cl)c2)CC1 | 1.52% (inactive)
COC(=O)/C=C\C(=O)Nc1cccc([N+](=O)[O-])c1 | 233% (active)

SMILES | growth rescue
CCC(O)CNc1nc(-n2nc(C)cc2C)nc2sc3c(c12)CC(C)(C)OC3 (stereo not given) | 0.423% (inactive)
O=S(=O)(c1ccc(Br)cc1)n1ccc2ccccc21 | 17.1% (inactive)
O=C(COC(=O)CCOc1ccccc1)Nc1cc(S(=O)(=O)N2CCCCC2)ccc1Cl | 1.68% (inactive)
COc1cccc(C2c3[nH]c4ccccc4c3CCN2Cc2cccc(C)n2)c1 (stereo not given) | 1.72% (inactive)
CCOC(=O)CCNC(=O)N1CCCC(C(=O)c2ccccc2SC)C1 (stereo not given) | -0.934% (inactive)
O=C(Nc1nnc(-c2ccc(Cl)cc2)o1)c1ccccc1Br | 92.7% (active)
Cc1nc(Cl)c(C#N)c2c1CCCC2 | 0.263% (inactive)
CSc1ccc(/C=N/NC(=O)c2cccc(Cl)c2)cc1 | 40.3% (active)
COc1ccc(OC)c(NC(=O)c2ccc3c(c2)C(=O)N(c2ccc(OC(C)=O)cc2)C3=O)c1 | -0.414% (inactive)
COc1ccc(-c2nc3ccccc3c(=O)n2CCc2ccc(O)cc2)cc1 | 31.2% (active)
CCn1c(/C=C/Nc2ccccc2)[n+](CC)c2ccc(C(=O)OCC(F)(F)F)cc21 | -1.14% (inactive)
CCc1cc(C(N)=O)c(NC(=O)c2ccc(OC)cc2)s1 | 648% (active)
O=S(=O)(NCCCc1ccccc1)c1ccc(Br)cc1 | 7.99% (inactive)
CCCC(NC(=O)c1ccco1)c1nc2ccccc2[nH]1 (stereo not given) | -0.136% (inactive)
Cc1ccccc1Nc1nnc(SCC(=O)c2cc3ccccc3o2)s1 | 0.609% (inactive)
CCOc1ccc(-c2ccc(SCC(=O)N3CCOCC3)nn2)cc1 | -0.865% (inactive)
O=C(CSc1ccc(-c2ccc(-n3cccn3)cc2)nn1)Nc1ccc([N+](=O)[O-])cc1 | 0.191% (inactive)
COc1ccc(/C=C(\C#N)c2c[nH]c3ccccc23)cc1 | 509% (active)
O=C(CN1C(=O)NC2(CCCCC2)C1=O)NCCC1=CCCCC1 | -1.2% (inactive)
Oc1c(C(c2ccccn2)N2CCOCC2)ccc2cccnc12 (stereo not given) | 457% (active)
COc1ccc(C(=O)C2CCCN(C(=O)c3cc4nc(C)cc(C)n4n3)C2)cc1F (stereo not given) | -1.21% (inactive)
CC(Oc1cccc(NC(=O)c2cccs2)c1)C(=O)c1ccccc1 (stereo not given) | 3.27% (inactive)
CSc1sc(C(=O)NC(=O)NCc2cccnc2)c(C)c1-c1ccon1 | -0.426% (inactive)
O=C(Nc1sc2c(c1C(=O)O)CCC2)c1ccccc1F | 0.175% (inactive)

SMILES | growth rescue
COc1ccc(NC(=O)C/C(C)=N/NC(=O)c2cnccn2)cc1Cl | -1.24% (inactive)
COc1ccc(N2CCN(C(=O)CNC(=O)c3ccc(Br)o3)CC2)cc1 | 0.176% (inactive)
O=C(N/N=C/c1sc(N2CCCCC2)nc1-c1cccs1)c1cccnc1 | 140% (active)
Cc1cccc(NC(=O)c2ccc(S(=O)(=O)N(C)c3ccccc3)cc2)n1 | -1.12% (inactive)
C/C(Cn1nnc2ccccc21)=N\OC(=O)c1cc(F)c(F)cc1Cl | 0.415% (inactive)
Cc1ccnc2nc(C(=O)Nc3nnc(-c4ccccc4)o3)nn12 | -0.238% (inactive)
Cn1cccc1C(C#N)c1ccccc1C#N (stereo not given) | -0.257% (inactive)
COc1ccc(N2C(=O)/C(=C\c3ccco3)N=C2SCC(N)=O)cc1Cl | -0.407% (inactive)
COc1ccc(-n2cnc3cc(C(=O)NC4CCCC4)ccc32)cc1 | 3.16% (inactive)
O=C(NN=Cc1ccccc1O)NN=Cc1ccccc1O | -0.914% (inactive)
Cc1ccccc1NCC(=O)N/N=C\c1ccc([N+](=O)[O-])s1 | 406% (active)
COc1ccc(NS(=O)(=O)c2ccc(NC(=S)NC(=O)/C=C/c3ccc(C)cc3)cc2)nn1 | -1.55% (inactive)
O=C1NC2(CCCCCC2)C(=O)N1CCS(=O)(=O)Oc1ccccc1 | 0.283% (inactive)
O=C(CCC(=O)N1CCCC1)Nc1ccc([N+](=O)[O-])cc1 | -0.401% (inactive)
COC(=O)CN1C(=O)[C@H]2[C@@H](C3CC3)N3C(=O)CN(Cc4ccc(-c5ccccc5)cc4)C(=O)[C@@]3(Cc3ccccc3)[C@H]2C1=O | -1.17% (inactive)
CSc1ccc(CNCCN2CCOCC2)cc1 | -0.373% (inactive)
CCOc1cc(/C=C(/C#N)c2ccc(Cl)cc2)cc(Cl)c1OCC(=O)O | -0.745% (inactive)
CN(c1ccc(C(=O)NCCC2=CCCCC2)cc1)S(C)(=O)=O | -0.452% (inactive)
COc1ccc(C(=O)NC(=S)NNC(=O)CCc2ccccc2)cc1 | 277% (active)
O=C(Nc1cccc([N+](=O)[O-])c1)Nn1cnnc1 | 0.084% (inactive)
Cc1cc(C(=O)NCCc2ccc(Cl)cc2)n(-c2ccccc2)n1 | 0.0165% (inactive)
O=C(N/N=C/c1ccc(Cl)c(Cl)c1)c1ccc2nc[nH]c2c1 | 0.517% (inactive)
Cc1ccc2c(c1)N(C(=O)CCC(=O)NCc1cccnc1)CCO2 | -1.04% (inactive)
